Screening results: PubChem, National Center for Advancing Translational Sciences (NCATS)
MARV entry inh: qHTS for inhibitors of binding or entry into cells for Marburg Virus. hit rate 1.8% among 300,000. Potency, µM (highest dose often 37.8 µM), inactives show at the top dose activity change, negative = inhibition, usual class: inhibitors. Marburg virus pseudotyped entry inhibition, cell reporter. AID 540276, 2011; calls by dose curve; tested in HEK293 cells
AmpC no deterg: qHTS Inhibitors of AmpC Beta-Lactamase (assay without detergent). P00811. AmpC nitrocefin hydrolysis, absorbance 480 nm, 0.0001% Triton. Potency, µM (series often up to 57.1 µM), inactives show top-dose activity change, negative = inhibition, most hits filed as inhibitors. hit rate 0.52% among 330,000;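 note: plate controls were no compound for no effect and no enzyme for full effect; nearly all actives have a fitted effect of over 20% in size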
Target sequence (P00811 whole entry, looked up): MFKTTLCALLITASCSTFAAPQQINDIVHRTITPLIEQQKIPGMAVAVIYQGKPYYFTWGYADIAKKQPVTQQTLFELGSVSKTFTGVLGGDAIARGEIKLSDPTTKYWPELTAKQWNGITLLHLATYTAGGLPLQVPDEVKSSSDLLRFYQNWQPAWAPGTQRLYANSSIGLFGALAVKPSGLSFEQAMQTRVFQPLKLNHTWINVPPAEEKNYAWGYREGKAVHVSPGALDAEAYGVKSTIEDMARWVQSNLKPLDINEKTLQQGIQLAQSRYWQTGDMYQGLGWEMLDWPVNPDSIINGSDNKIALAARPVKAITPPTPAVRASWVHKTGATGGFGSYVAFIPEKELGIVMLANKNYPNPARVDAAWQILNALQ
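20 mM phosphate pH 7.0 + 0.01% (detergent screen) or 0.0001% Triton X-100; 5.3 nM AmpC reagent; cpd preinc 15 min RT; nitrocefin (800 uM stock) to start; A480 q20 s × 4 min; Activity was normalised to no-enzyme and no-compound control wells.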
AMA1-RON2 inh: qHTS for Inhibitors of AMA1-RON; Towards Development of Antimalarial Drug Lead: Primary Screen; AlphaScreen AMA1-biotinylated RON2 peptide binding; AID 720542, 2013; Potency, µM (titrated, usually from 58.2 µM), for the others: at the top dose activity change, negative = inhibition, most hits filed as inhibitors; hit rate 0.2% among 360,000;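 note: 0% = vehicle wells and -100% = peptide control; nearly all actives have a fitted effect of over 45% in size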
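AMA1 (3D7) with his tag at 25 nM final met compounds first, then biotinylated RON2 peptide at 25 nM; detection used donor plus acceptor beads, 10 µg/mL apiece, read by AlphaScreen after 30 min at room temperature.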
AmpC inh detg: qHTS Inhibitors of AmpC Beta-Lactamase (assay with detergent); hit rate 0.041% among 370,000; AmpC hydrolysis of nitrocefin, absorbance 480 nm, 0.01% Triton; P00811; Potency, µM (top dose mostly 114 µM), inactives show top-dose activity change, negative = inhibition, usual class: inhibitors;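 note: 0% = no-compound wells and -100% = no-enzyme wells; nearly all actives have a fitted effect of over 25% in size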
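AmpC (5.3 nM in the dispensed reagent) in 20 mM phosphate pH 7.0 with 0.01% (detergent screen) or 0.0001% Triton X-100 was preincubated with compounds for 15 min at room temperature. Nitrocefin was then added from an 800 uM solution, and hydrolysis was followed at 480 nm.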
Lassa entry inh: qHTS for Inhibitors of binding or entry into cells for Lassa Virus; hit rate 1.2% among 300,000; Potency, µM (highest dose often 37.9 µM), inactives show at the top dose activity change, negative = inhibition, usual class: inhibitors; Lassa virus pseudotype entry inhibition, cell reporter; calls by dose curve; tested in HEK293 cells; note: nearly all actives have a fitted effect of over 50% in size
* marks the source's active call; other numbers are inactive results; ? = inconclusive; / = not tested or not shown; [ ] = dose if it differs, or a comment. In the library only some 2.3% were active in any assay of this set; here they are far more common. Unless noted, calls come from the whole dose curve; as a rule, active = well fitted curve in the direction sought with a large enough effect; inconclusive = small, poorly fitted or top-dose-only effect, or another doubt; inactive = no such curve, though single readings can be large; an effect the other way counts as inactive or inconclusive. Unless noted, % is set by controls: 0 for no effect and ±100 for the full control effect; potency is the fitted concentration of half-maximal effect.

SMILES	MARV entry inh	AmpC no deterg	AMA1-RON2 inh	AmpC inh detg	Lassa entry inh
CCc1ccc(NC(=O)C(=O)NCCc2sc(-c3ccc(C)cc3)nc2C)cc1	/	/	/	-6%	?
O=C(CCc1ccccc1)NCc1ccc(F)cc1	-1%[46.1 µM]	-3%	11%	-16%	1%[46.1 µM]
CCOC(=O)[C@]12C[C@@H]3CCN(C(=O)N(C(C)=O)[C@@H]1c1ccccc1)[C@@H]32	-9%[14.2 µM]	/	/	/	/
CC1CN(C(=O)/C=C/c2ccc([N+](=O)[O-])s2)CC(C)O1 (configuration not stated)	11µM*	-40%	-6%	?	?
Cc1ccc(CSc2nc3cccnc3n2Cc2nc(-c3ccccc3F)oc2C)cc1	/	/	/	16%	?
CCN(C(=O)c1cc2c(C)nc3ccccc3c2o1)c1cc(Cl)ccc1OC	13µM*	141%	-3%	-4%	?
CC(C)CCNC(=S)Nc1ccc([N+](=O)[O-])cc1	?	-29%	11%	0%	?
CCn1c(C(=O)N2CCC(C(=O)N3CCN(c4cc(C)ccc4C)CC3)CC2)cc2sccc21	?	/	/	-3%	/
CC(=O)[C@]12C[C@@H]3CCCN(C(=O)N[C@@H]1c1ccccc1)[C@@H]32	0%[14.2 µM]	/	/	/	/
CCOC(=O)c1ccc(N2CCOCC2)c(NC(=O)c2c(-c3ccccc3)noc2C)c1	1.8µM*	100%	12%	8%	?
O=C(NCc1cccnc1)/C(=C\c1ccc(-c2ccc(Br)cc2)o1)S(=O)(=O)c1ccccc1	?	-4%	-16%	2%	13µM*
CC1=C(C(=O)Nc2ccc3[nH]ncc3c2)C(c2ccc(F)cc2)NC(=O)N1 (configuration not stated)	/	/	/	/	6%
Cc1ccc(CCNC(=O)CCN2N=C(c3ccc(C)cc3)CCC2=O)cc1	/	/	/	-8%	-24%[46.1 µM]
CCN=c1scc(C)n1/N=C/c1cc(Br)c(O)c(Br)c1	?	-27%[11.4 µM]	21%	-14%	?
CN(Cc1ccco1)C(=O)c1ccc2c(c1)N(Cc1ccccc1F)C(=O)c1ccccc1S2	/	/	/	-7%	?
CC1(C)C2CCC(C2)C1(C)NC(=O)CNCC1CCCCC1 (configuration not stated)	8.9µM*	1%	-23%	?	-13%[46.1 µM]
CCOC(=O)c1c(C)nc2sc(C(=O)Nc3ccc(C(C)=O)cc3)c(N)c2c1-c1ccc(OC)cc1	2.8µM*	2%	38%	1%	?
CCOC(=O)c1ccc(OC(=O)c2cn(-c3ccc(C)cc3)c(=O)c3ccccc23)cc1	/	/	/	4%	0%[46.1 µM]
COc1ccc(-c2cc3nc4n(c(=O)c3s2)CCC4)cc1	1.6µM*	-31%	1%	0%	?
CN1CCN(c2ccc(Nc3ccnc4cc(Cl)ccc34)cc2)CC1	?	17%	13%	-8%	2.5µM*
CCCn1cc(S(=O)(=O)c2cc(C)ccc2C)c(=O)c2cc(F)c(N3CCCCCC3)cc21	/	/	/	-6%	-18%[46.1 µM]
CC1CCC(C(C)C)C(OC(=O)Cn2c(COc3ccccc3)[n+](C)c3ccccc32)C1 (configuration not stated)	?	119%	-3%	-2%	?
C[C@@H]1C=CCCO[C@]12C(=O)N(Cc1ccc(Br)cc1)c1cccc(Br)c12	7%[14.2 µM]	/	/	/	/
Cc1ccc2cccc(NS(=O)(=O)c3ccccc3)c2n1	1.4µM*	-1%	47%	-1%	?
COc1cc(OC)c2c(-c3ccccc3)cc(=O)oc2c1C(CCN1CCCCC1)c1ccc(N(C)C)cc1 (configuration not stated)	/	199%	25µM*	3%	/
SMILES	MARV entry inh	AmpC no deterg	AMA1-RON2 inh	AmpC inh detg	Lassa entry inh
Cc1c(C(=O)OCC(=O)Nc2cccc(S(N)(=O)=O)c2)oc2c1ccc1ccccc12	/	11µM*	-6%	-2%	/
O=C(Nc1cnc2sccn2c1=O)c1ccc(Cl)cc1Cl	?	-12%	-4%	-3%	?
C=CCOc1ccc(CN(C)CC(=O)N(CC(C)C)c2c(N)n(CC(C)C)c(=O)[nH]c2=O)cc1	?	6.3µM*	-7%	-2%	?
CC1CC(C)CN(CCOCCSc2ccc(Cl)cc2)C1 (configuration not stated)	7.1µM*	67%	-22%	2%	?
O=C(/C=C1\NC2(CCCC2)Cc2ccccc21)N1CCOCC1	-10%	66%	-2%	1%	-14%
CCc1sc(C(=O)Nc2ncccc2C)cc1C	7%[46.1 µM]	-3%	6%	-1%	-9%
CCc1nc(SCc2ccc(OCC(C)C)cc2)n[nH]1	7.9µM*	-5%	16%	1%	?
C=CCN1C(=O)C2CCCCC2n2nnc(C(=O)OCC)c21 (configuration not stated)	11%	/	/	/	/
COc1ccc(/C=C2\SC(=S)N(CCC(=O)Nc3ccccc3C(=O)O)C2=O)cc1	5%[46.1 µM]	-21%	-2%	?	-11%[46.1 µM]
CC(=O)c1ccc2c3c(ccc([N+](=O)[O-])c13)CC2	/	/	-5%	/	/
CC1CCN(C(=O)C(Cc2ccccc2)n2cccc2)CC1 (configuration not stated)	0%	10µM*	-7%	?	/
Cc1ccc(-c2noc(-c3ccc(NC4CCCC4)c([N+](=O)[O-])c3)n2)cc1	4%[46.1 µM]	/	/	-2%	23%[46.1 µM]
Cc1nn(-c2ccccc2)c(C)c1/C=N/NC(=O)CSc1nnc(SCc2cccc3ccccc23)s1	?	2.2µM*	-1%	2%	?
COc1ccccc1NC(=O)C1=C(C)Nc2nc(-c3ccco3)nn2C1c1cccc(C)c1 (configuration not stated)	-18%[46.1 µM]	/	/	6%	-33%[46.1 µM]
O=C(Nc1ccc2oc(-c3cccc(F)c3)nc2c1)c1ccc2ccccc2c1	/	/	/	8%	10%[46.1 µM]
Cc1ccc(C(=O)NCCSC(C)(C)C)cc1	8.9µM*	-20%	2%	?	10µM*
Cc1ccc(Cn2c(C)c3cnn(CC(=O)N4CCN(c5ccc(F)cc5)CC4)c(=O)c3c2C)cc1	5%[46.1 µM]	/	/	10%	?
Oc1ccc2c(c1)OCC1(O)Cc3cc(O)c(O)cc3C21 (configuration not stated)	/	/	13µM*	/	/
COc1ccc(CCCC2=NC3C=CC=CC3=N2)cc1 (configuration not stated)	14%[46.1 µM]	/	/	/	/
CCN(CC)c1cc2c(c3c1ccn3C)C1CCC2O1 (configuration not stated)	/	/	-1%	/	?
COc1cccc(N=Nc2ccc3ccccc3c2O)c1	/	-17%	2.8µM*	?	/
O=C1NC(=S)N(c2ccc(F)cc2)C(=O)/C1=C\c1ccoc1	-11%[46.1 µM]	-40%	-16%	1%	/
